{
  "source": "PubChem BioAssay AID588517",
  "about": "(NMMLSC, 2011)",
  "note": "Screen size: about 1,700 compounds; about 65 (4%) were called active. Not all results are given here. A number with no mark means an inactive call.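 Rule for the calls: active = fluorescence ratio to DMSO above its plate's cutoff, the plate mean ratio plus 5 SD (cut at about 210% in these data); inactive = the rest.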",
  "data": [
    {"assay": "compound autofluorescence in empty-vector yeast, confirmation, artefact control for antifungal efflux pump inhibitor project, S. cerevisiae AD/pABC3, flow cytometry, Cherry Pick1 set (AID 588517);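 note: unstained yeast with no Nile Red so the signal is compound autofluorescence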", "conditions": "at 10 µM, hits give high values", "values": [
      {"compound": "CSCCC(NS(=O)(=O)c1ccc(C)cc1)C(=O)N1CCCC1", "note": "(stereo not drawn)", "fluorescence ratio to DMSO": "90.1%"},
      {"compound": "CC(C)C(=O)N1CCC2(CC1)Oc1ccc(F)cc1C(=O)C21CC(c2ccccc2)=NO1", "note": "(stereo not drawn)", "fluorescence ratio to DMSO": "97.8%"},
      {"compound": "Cc1ccc(Cn2c(C)nc3c(c2=O)c2nc4ccccc4nc2n3Cc2ccco2)cc1", "fluorescence ratio to DMSO": "105%"},
      {"compound": "CC12CCC(C(=O)N(c3cccc(Cl)c3)C1=O)C2(C)C", "note": "(stereo not drawn)", "fluorescence ratio to DMSO": "102%"},
      {"compound": "COc1ccc(C(=O)C2CCCN(Cc3cccn3-c3ccccn3)C2)c(C)c1", "note": "(stereo not drawn)", "fluorescence ratio to DMSO": "109%"},
      {"compound": "O=C(NCc1ccccc1)C(=O)NCC1OCCN1S(=O)(=O)c1ccc(Br)cc1", "note": "(stereo not drawn)", "fluorescence ratio to DMSO": "90.8%"},
      {"compound": "CSCCC(NC(=O)COc1ccccc1)C(=O)OCCOc1ccc(Br)cc1", "note": "(stereo not drawn)", "fluorescence ratio to DMSO": "93.4%"},
      {"compound": "Cc1nc2c(C(=O)NCc3ccc4c(c3)OCO4)c[nH]n2c(=O)c1Cc1ccccc1F", "fluorescence ratio to DMSO": "84.3%"},
      {"compound": "COc1ccc(C(=O)NC2CCCc3c2cnn3-c2cccc(C)c2C)c(OC)n1", "note": "(stereo not drawn)", "fluorescence ratio to DMSO": "92.9%"},
      {"compound": "Cc1cc(/C=N/NC(=O)CC2(C)OCCO2)c(C)n1-c1ccc(Cl)c(Cl)c1", "fluorescence ratio to DMSO": "102%"},
      {"compound": "CCCCOc1ccc(C(=O)NCC(=O)OCC(=O)c2c(N)n(C)c(=O)n(C)c2=O)cc1", "fluorescence ratio to DMSO": "97.6%"},
      {"compound": "CN(C)S(=O)(=O)c1cc(C(=O)Nc2ccn(C)n2)c(Cl)cc1Cl", "fluorescence ratio to DMSO": "93.7%"},
      {"compound": "O=C(Cc1ccc(Br)cc1)N1CCN(c2ccccn2)CC1", "fluorescence ratio to DMSO": "98.2%"},
      {"compound": "COc1cccc(-c2sc3ccc(OC)cc3c2-c2ccc(OCCN3CCCCC3)cc2)c1", "fluorescence ratio to DMSO": "103%"},
      {"compound": "O=C1NC(=O)C2C1C(c1ccc([N+](=O)[O-])cc1)=NN2Cc1ccccc1", "note": "(stereo not drawn)", "fluorescence ratio to DMSO": "152%"},
      {"compound": "Cc1nn(C)cc1N1C(=O)c2cccc3c(N)ccc(c23)C1=O", "fluorescence ratio to DMSO": "111%"},
      {"compound": "O=C(OCc1ccc(-c2ccccc2)cc1)c1cccc(O)c1", "fluorescence ratio to DMSO": "116%"},
      {"compound": "Cc1cccc(NC(=O)COc2ccccc2C)n1", "fluorescence ratio to DMSO": "95%"},
      {"compound": "COc1cccc(NC(=O)CN(C)C(=O)/C=C/c2cc(OC)ccc2OC)c1", "fluorescence ratio to DMSO": "91.9%"},
      {"compound": "CCOC(=O)CNC(=O)CSc1nnnn1-c1cc(C)ccc1C", "fluorescence ratio to DMSO": "101%"},
      {"compound": "COc1ccc(NC(=S)N2CCc3cc(OC)c(OC)cc3C2)cc1", "fluorescence ratio to DMSO": "102%"},
      {"compound": "Cc1ccc2[nH]c3c(=O)n(CC(=O)NCCc4ccc(Cl)cc4)ncc3c2c1", "fluorescence ratio to DMSO": "107%"},
      {"compound": "O=C(Cc1ccccc1)NCC1OCCc2ccccc21", "note": "(stereo not drawn)", "fluorescence ratio to DMSO": "109%"},
      {"compound": "Cc1ccc(OCc2cc(C(=O)N(C)CCc3ccccc3)no2)cc1C", "fluorescence ratio to DMSO": "106%"},
      {"compound": "O=C(CSc1nnc(-c2cccnc2)n1Cc1ccco1)c1ccc(Cl)c(Cl)c1", "fluorescence ratio to DMSO": "104%"},
      {"compound": "CC(/C=C/c1ccccc1)=N\\NC(=O)C1CC1(C)c1ccccc1", "note": "(stereo not drawn)", "fluorescence ratio to DMSO": "94.4%"},
      {"compound": "O=C(CNC(=O)c1ccc(-c2ccccc2)cc1)OCc1ccc(Cl)cc1", "fluorescence ratio to DMSO": "110%"},
      {"compound": "O=C(CCCCCn1c(=O)[nH]c2ccccc2c1=O)NCCc1c[nH]c2ccccc12", "fluorescence ratio to DMSO": "110%"},
      {"compound": "C[n+]1ccc(/C=C/c2c[nH]c3ccccc23)cc1", "fluorescence ratio to DMSO": "385% (active)"},
      {"compound": "CCOc1ccc(/C=C2\\SC(=S)N(NC(=O)c3ccncc3)C2=O)cc1OC", "fluorescence ratio to DMSO": "100%"},
      {"compound": "CCc1ccc(NC(=O)Cn2ncn3c(cc4ccccc43)c2=O)cc1", "fluorescence ratio to DMSO": "105%"},
      {"compound": "COc1ccc2sc(-c3ccccc3OC)c(-c3ccc(OCCN4CCCC4)cc3)c2c1", "fluorescence ratio to DMSO": "112%"},
      {"compound": "Cc1cc(C(=O)Nc2ccc(C)c(S(=O)(=O)N3CCOCC3)c2)c2ccccc2n1", "fluorescence ratio to DMSO": "91.8%"},
      {"compound": "C=CCC[C@@H](Cc1ccc(F)cc1)C(=O)OC[C@H](Cc1c[nH]c2ccccc12)NC(=O)[C@@H](CC=C)CC(=O)N(CCO)Cc1ccccc1", "fluorescence ratio to DMSO": "92.1%"},
      {"compound": "COc1ccc(S(=O)(=O)N2CCOC2CNC(=O)C(=O)NCc2ccc(F)cc2)cc1", "note": "(stereo not drawn)", "fluorescence ratio to DMSO": "113%"},
      {"compound": "CCCCCCCCCCCCCCCC(=O)OC/C=C(C)/C=C/C=C(C)/C=C/C1=C(C)CCCC1(C)C", "fluorescence ratio to DMSO": "106%"},
      {"compound": "Cc1nn(C)cc1C(=O)Nc1ccccc1Br", "fluorescence ratio to DMSO": "85.7%"},
      {"compound": "COc1ccc(-c2sc3ccccc3c2-c2ccc(OCCN3CCOCC3)cc2)cc1", "fluorescence ratio to DMSO": "108%"}
    ]}
  ]
}
